Experimental data from the antibiotic and cytotoxicity screens of Wong et al. (2023).
Out of some 39,000 compounds screened, about 3,300 (8.5%) were called active. The sample holds actives, similar compounds and a random draw of the others, so the mix is not that of the screen.

tested on: HepG2; experiment: cytotoxicity call (relative viability < 0.9); conditions: 10 µM

Q: With `Cc1noc(C)c1S(=O)(=O)Nc1ccc2c(c1)CC(=O)N([C@H](C)CO)C[C@H](C)[C@H](CN(C)Cc1ccc(-c3ccccc3)cc1)O2` as the compound, how does the cytotoxicity call read?
A: inactive

Q: How did the cytotoxicity call turn out when `C[C@@H]1CN([C@H](C)CO)C(=O)c2c(c3ccccc3n2C)-c2ccccc2CO[C@@H]1CN(C)Cc1ccc(-c2ccccc2)cc1` was run?
A: inactive

Q: `C[C@H]1CCCCO[C@@H](CN(C)S(=O)(=O)c2ccc(F)cc2)[C@@H](C)CN([C@@H](C)CO)C(=O)c2cc(NC(=O)CCC(F)(F)F)ccc2O1` was tested. Which cytotoxicity call did it give?
A: inactive

Q: How did the cytotoxicity call turn out when `Cc1noc(C)c1NC(=O)N[C@H]1C=C[C@H](CC(=O)N2CCN(C)CC2)O[C@H]1CO` was run?
A: inactive

Q: For `C[C@@H]1CCCCO[C@@H](CN(C)Cc2ccc(Cl)c(Cl)c2)[C@@H](C)CN([C@@H](C)CO)C(=O)c2cc(NC(=O)CCC(F)(F)F)ccc2O1`, which cytotoxicity call is on record?
A: active

Q: With `C[N+](C)(C)CCCCNC(=O)[C@@H]1C[C@@H]2C(=O)N3CCC[C@H]3C(=O)N2[C@@H]1c1cccc(OCCO)c1` as the compound, how does the cytotoxicity call read?
A: inactive

Q: With `C[C@@H]1CN([C@H](C)CO)C(=O)Cc2cc(NC(=O)CCCCCC(=O)Nc3ccccc3N)ccc2O[C@H]1CN(C)C(=O)Nc1ccccc1` as the compound, how does the cytotoxicity call read?
A: inactive

Q: How did the cytotoxicity call turn out when `C[C@@H]1CN([C@H](C)CO)C(=O)c2cccc(NS(=O)(=O)c3cccs3)c2O[C@@H]1CN(C)S(=O)(=O)c1ccccc1` was run?
A: inactive

Q: Which cytotoxicity call does the source give for `C[C@@H]1CN([C@H](C)CO)C(=O)c2cc(NC(=O)Nc3cccc4ccccc34)ccc2O[C@H]1CN(C)C(=O)Nc1ccc(F)cc1` here?
A: inactive

Q: `COC(=O)C1(C)CCCC2(C)c3ccc(C(C)C)cc3C(=O)CC12` (configuration not stated) was tested. Which cytotoxicity call did it give?
A: inactive

Q: How did the cytotoxicity call turn out when `C[C@@H]1CN([C@@H](C)CO)C(=O)Cc2cc(NC(=O)Cc3ccccc3)ccc2O[C@H]1CN(C)C(=O)Nc1cccc2ccccc12` was run?
A: inactive

Q: With `C[C@@H]1CN([C@H](C)CO)C(=O)Cc2cc(NC(=O)Nc3cccc4ccccc34)ccc2O[C@@H]1CN(C)Cc1ccc(C(F)(F)F)cc1` as the compound, how does the cytotoxicity call read?
A: active

Q: How did the cytotoxicity call turn out when `C[C@@H]1CCCCO[C@@H](CN(C)S(=O)(=O)c2ccc(F)cc2)[C@@H](C)CN([C@@H](C)CO)C(=O)c2cc(NC(=O)Nc3ccc(C(F)(F)F)cc3)ccc2O1` was run?
A: active

Q: Which cytotoxicity call does the source give for `Cc1noc(C)c1NC(=O)N(C)C[C@@H]1Oc2ccc(NS(=O)(=O)c3ccccc3)cc2C(=O)N([C@@H](C)CO)C[C@H]1C` here?
A: inactive

Q: For `C[C@H](CO)N1C[C@H](C)[C@@H](CN(C)Cc2ccc(-c3ccccc3)cc2)Oc2ccc(NC(=O)Cc3ccccc3)cc2CC1=O`, which cytotoxicity call is on record?
A: inactive

Q: With `Cc1ccc(S(=O)(=O)Nc2ccc3c(c2)C(=O)N([C@@H](C)CO)C[C@H](C)[C@H](CN(C)S(=O)(=O)c2ccc(C)cc2)OCCCC[C@H](C)O3)cc1` as the compound, how does the cytotoxicity call read?
A: active

Q: How did the cytotoxicity call turn out when `C[C@H]1CN([C@@H](C)CO)C(=O)Cc2cc(NC(=O)Nc3ccc(C(F)(F)F)cc3)ccc2O[C@@H]1CN(C)Cc1ccc(-c2ccccc2)cc1` was run?
A: inactive

Q: How did the cytotoxicity call turn out when `C[C@@H]1CN([C@H](C)CO)C(=O)Cc2cc(NC(=O)Nc3ccc(C(F)(F)F)cc3)ccc2O[C@@H]1CN(C)Cc1ccc(C(=O)O)cc1` was run?
A: inactive

Q: Which cytotoxicity call does the source give for `Cc1ccc(S(=O)(=O)N(C)C[C@@H]2OCCCC[C@H](C)Oc3ccc(NC(=O)NC4CCCCC4)cc3C(=O)N([C@@H](C)CO)C[C@H]2C)cc1` here?
A: active

Q: For `COc1ccc(S(=O)(=O)N(C)C[C@@H]2Oc3cc(C#CC4CCCC4)ccc3S(=O)(=O)N([C@H](C)CO)C[C@@H]2C)cc1`, which cytotoxicity call is on record?
A: inactive

Q: `C/C=C/c1ccc2c(c1)O[C@H](CN(C)C(=O)c1ccc3c(c1)OCO3)[C@H](C)CN([C@@H](C)CO)S2(=O)=O` was tested. Which cytotoxicity call did it give?
A: inactive

Q: How did the cytotoxicity call turn out when `COCC(=O)N(C)C[C@@H]1Oc2cc(C#Cc3ccccc3)ccc2S(=O)(=O)N([C@H](C)CO)C[C@@H]1C` was run?
A: inactive

Q: With `CC(C)NC(=O)N(C)C[C@H]1Oc2cc(C#Cc3cccc(F)c3)ccc2S(=O)(=O)N([C@@H](C)CO)C[C@H]1C` as the compound, how does the cytotoxicity call read?
A: inactive

Q: With `C[C@@H]1CN([C@H](C)CO)C(=O)CCCn2nncc2CO[C@H]1CN(C)S(=O)(=O)c1cn(C)cn1` as the compound, how does the cytotoxicity call read?
A: inactive

Q: How did the cytotoxicity call turn out when `C[C@@H]1CN([C@H](C)CO)C(=O)c2cc(C#CCN(C)C)cnc2O[C@@H]1CN(C)C(=O)Nc1cccc(F)c1` was run?
A: inactive

Q: Which cytotoxicity call does the source give for `C[N+](C)(C)[C@@H]1[C@H]2OC[C@H](O)[C@H]2O[C@@H]1O` here?
A: inactive

Q: How did the cytotoxicity call turn out when `CCN(CC)CCc1nc(-c2ccccc2)no1.O=C(O)CC(O)(CC(=O)O)C(=O)O` was run?
A: active

Q: With `C[C@@H]1CCCCO[C@H](CN(C)Cc2ccc(C(=O)O)cc2)[C@H](C)CN([C@@H](C)CO)C(=O)c2cc(NC(=O)Nc3cccc4ccccc34)ccc2O1` as the compound, how does the cytotoxicity call read?
A: inactive

Q: How did the cytotoxicity call turn out when `COCCOC(=O)N1C(=O)[C@@]2(c3cc(C#CC4(O)CCCCCC4)ccc31)[C@H](C(=O)NC[C@H](O)c1ccccc1)[C@H]1C(=O)O[C@H](c3ccccc3)[C@H](c3ccccc3)N1[C@@H]2c1ccc(OCCO)cc1` was run?
A: inactive

Q: With `CC(C)NC(=O)Nc1ccc2c(c1)CC(=O)N([C@H](C)CO)C[C@H](C)[C@H](CN(C)S(=O)(=O)c1cccs1)O2` as the compound, how does the cytotoxicity call read?
A: inactive

Q: How did the cytotoxicity call turn out when `C[C@H](CO)N1C[C@H](C)[C@H](CN(C)S(=O)(=O)c2ccc(Cl)cc2)OCc2ccccc2-c2c(n(C)c3ccccc23)C1=O` was run?
A: active

Q: With `COc1ccc([Si](C)(C)[C@@H]2[C@@H](CCO)O[C@]3(C(=O)N(Cc4ccccc4)c4ccc(N(C=O)c5ccccc5)cc43)[C@H]2C)cc1` as the compound, how does the cytotoxicity call read?
A: active

Q: How did the cytotoxicity call turn out when `C[C@H](CO)N1C[C@H](C)[C@@H](CN(C)S(=O)(=O)c2cn(C)cn2)OCc2ccccc2-c2c(n(C)c3ccccc23)C1=O` was run?
A: inactive

Q: `Cn1c(=O)c2c(ncn2CC(=O)N2CCN(c3ccccc3F)CC2)n(C)c1=O` was tested. Which cytotoxicity call did it give?
A: inactive

Q: For `C[C@H](CO)N1C[C@H](C)[C@H](CN(C)Cc2ccc(C(F)(F)F)cc2)Oc2ccc(NC(=O)CCCCCC(=O)Nc3ccccc3N)cc2CC1=O`, which cytotoxicity call is on record?
A: active

Q: `C[C@H]1CN([C@@H](C)CO)C(=O)c2cc(NC(=O)Nc3cccc4ccccc34)ccc2O[C@H]1CN(C)Cc1ccc(C(=O)Nc2ccccc2N)cc1` was tested. Which cytotoxicity call did it give?
A: inactive

Q: `CC(C)NC(=O)Nc1ccc2c(c1)C(=O)N([C@H](C)CO)C[C@@H](C)[C@@H](CN(C)Cc1ccc(C(F)(F)F)cc1)OCCCC[C@@H](C)O2` was tested. Which cytotoxicity call did it give?
A: inactive

Q: With `C[C@@H]1CCCCO[C@@H](CN(C)Cc2ccc(C(=O)O)cc2)[C@@H](C)CN([C@@H](C)CO)C(=O)c2cc(NS(=O)(=O)c3ccc(F)cc3)ccc2O1` as the compound, how does the cytotoxicity call read?
A: inactive

Q: For `COc1ccc(CN(C)C[C@@H]2Oc3ccc(NC(=O)Nc4ccc(C(F)(F)F)cc4)cc3C(=O)N([C@@H](C)CO)C[C@@H]2C)cc1`, which cytotoxicity call is on record?
A: active

Q: Which cytotoxicity call does the source give for `COc1ccc(S(=O)(=O)N2C[C@@H](O)COC[C@H]3O[C@H](CC(=O)NCc4ccc(Cl)c(Cl)c4)CC[C@@H]32)cc1` here?
A: inactive

Q: `C1=C(c2ccccc2)CC(c2ccccc2)=NN=C1c1ccccc1` was tested. Which cytotoxicity call did it give?
A: inactive

Q: How did the cytotoxicity call turn out when `C[C@@H]1CCCCO[C@@H](CN(C)Cc2ccncc2)[C@H](C)CN([C@H](C)CO)C(=O)c2cc(NC(=O)Nc3ccc4c(c3)OCO4)ccc2O1` was run?
A: inactive

Q: For `CO[C@H]1CN(C)C(=O)c2cc(NC(=O)NC3CCCCC3)ccc2OC[C@@H](C)N(CCc2ccccc2)C[C@H]1C`, which cytotoxicity call is on record?
A: inactive

Q: How did the cytotoxicity call turn out when `CC(C)NC(=O)Nc1ccc2c(c1)C(=O)N([C@@H](C)CO)C[C@@H](C)[C@@H](CN(C)C(=O)Nc1ccccc1)OCCCC[C@H](C)O2` was run?
A: inactive

Q: For `COc1ccc(S(=O)(=O)Nc2ccc3c(c2)CC(=O)N([C@H](C)CO)C[C@@H](C)[C@H](CN(C)S(=O)(=O)c2ccccc2)O3)cc1`, which cytotoxicity call is on record?
A: inactive

Q: How did the cytotoxicity call turn out when `C[C@H](CO)N1C[C@H](C)[C@@H](CN(C)Cc2ccc(Cl)c(Cl)c2)Oc2ccc(NS(=O)(=O)c3ccc(Cl)cc3)cc2CC1=O` was run?
A: inactive

Q: Which cytotoxicity call does the source give for `C[C@H]1CCCCO[C@@H](CN(C)CC2CCCCC2)[C@@H](C)CN([C@@H](C)CO)C(=O)c2cc(NC(=O)c3ccccc3)ccc2O1` here?
A: inactive

Q: `C[C@@H]1CCCCO[C@H](CN(C)C(=O)Nc2cccc3ccccc23)[C@H](C)CN([C@H](C)CO)C(=O)c2cc(NS(=O)(=O)c3ccccc3)ccc2O1` was tested. Which cytotoxicity call did it give?
A: active

Q: Which cytotoxicity call does the source give for `C[C@H]1CN([C@@H](C)CO)C(=O)c2cccc(NC(=O)c3ccc(-c4nccs4)cc3)c2O[C@H]1CN(C)S(C)(=O)=O` here?
A: inactive

Q: Which cytotoxicity call does the source give for `Cc1noc(C)c1NC(=O)Nc1ccc2c(c1)C(=O)N([C@@H](C)CO)C[C@@H](C)[C@H](CN(C)C(=O)Nc1ccc(F)cc1)OCCCC[C@H](C)O2` here?
A: inactive

Q: Which cytotoxicity call does the source give for `COc1ccc(NC(=O)N(C)C[C@@H]2OCc3ccccc3-c3c(n(C)c4ccccc34)C(=O)N([C@H](C)CO)C[C@@H]2C)c(OC)c1` here?
A: inactive

Q: Which cytotoxicity call does the source give for `COc1ccc(NC(=O)N(C)C[C@@H]2OCCCC[C@@H](C)Oc3ccc(NS(=O)(=O)c4ccc(Cl)cc4)cc3C(=O)N([C@@H](C)CO)C[C@@H]2C)cc1` here?
A: inactive

Q: How did the cytotoxicity call turn out when `C[C@H](CO)N1C[C@H](C)[C@H](CN(C)C(=O)CCC(F)(F)F)OCc2ccccc2-c2c(n(C)c3ccccc23)C1=O` was run?
A: inactive

Q: With `CC1(C)C=Cc2c(nc3ccccc3c2NCc2ccccc2)C1` as the compound, how does the cytotoxicity call read?
A: active

Q: How did the cytotoxicity call turn out when `Cc1ccc(S(=O)(=O)N[C@@H](Cc2ccccc2)C(=O)NCCn2cc(CCC(=O)NO)nn2)cc1` was run?
A: active

Q: How did the cytotoxicity call turn out when `N#CCN(CC#N)C(=O)c1ccco1` was run?
A: inactive

Q: Which cytotoxicity call does the source give for `C[C@@H]1CN([C@@H](C)CO)C(=O)c2cc(NS(=O)(=O)c3ccccc3)ccc2O[C@@H](C)CCCCO[C@@H]1CN(C)C(=O)Nc1ccc2c(c1)OCO2` here?
A: inactive

Q: How did the cytotoxicity call turn out when `C[C@H]1CN([C@@H](C)CO)C(=O)c2cccc(NC(=O)c3ccc(-c4nccs4)cc3)c2O[C@@H]1CN(C)C(=O)Nc1cccc2ccccc12` was run?
A: inactive

Q: `C[C@H](CO)N1C[C@H](C)[C@@H](CN(C)Cc2ccc(Oc3ccccc3)cc2)Oc2ccc(NS(=O)(=O)c3ccc(F)cc3)cc2CC1=O` was tested. Which cytotoxicity call did it give?
A: inactive

Q: With `CO[C@H]1CN(C)C(=O)c2cc(NC(=O)C3CC3)ccc2OC[C@H](C)N(C(=O)Cc2ccccn2)C[C@H]1C` as the compound, how does the cytotoxicity call read?
A: inactive

Q: With `C[C@@H]1CCCCO[C@H](CN(C)C(=O)c2ccccc2)[C@@H](C)CN([C@@H](C)CO)C(=O)c2cc(NC(=O)Nc3ccc4c(c3)OCO4)ccc2O1` as the compound, how does the cytotoxicity call read?
A: inactive

Q: How did the cytotoxicity call turn out when `C[C@@H]1CN([C@@H](C)CO)C(=O)Cc2cc(NC(=O)Nc3ccc(C(F)(F)F)cc3)ccc2O[C@H]1CN(C)C(=O)Nc1ccc(F)cc1` was run?
A: inactive

Q: `Cc1noc(C)c1NC(=O)Nc1ccc2c(c1)C(=O)N([C@H](C)CO)C[C@@H](C)[C@H](CN(C)C(=O)Nc1ccc(C(F)(F)F)cc1)OCCCC[C@H](C)O2` was tested. Which cytotoxicity call did it give?
A: inactive

Q: With `COc1ccc(CN(C)C[C@@H]2Oc3ccc(NC(=O)Cn4cnnn4)cc3CC(=O)N([C@@H](C)CO)C[C@@H]2C)cc1` as the compound, how does the cytotoxicity call read?
A: inactive

Q: Which cytotoxicity call does the source give for `CNC(=O)C(=O)NC[C@H]1CCCN1S(=O)(=O)c1cccs1` here?
A: inactive

Q: With `O=C1NC(=O)[C@@]2(CCOc3ccc(F)cc32)N1` as the compound, how does the cytotoxicity call read?
A: inactive

Q: `C[C@@H]1CN([C@H](C)CO)C(=O)c2cccc(NS(=O)(=O)c3cn(C)cn3)c2O[C@@H]1CN(C)S(=O)(=O)c1ccc(F)cc1` was tested. Which cytotoxicity call did it give?
A: inactive
